# High-throughput results (PubChem)
# TRPM1 prom inh = MITF TRPM1 promoter inhibition in SK-MEL-5 cells | SK-MEL-5 TRPM1 promoter luciferase, 24 h | inhibition, % at 12.5 µM | 330,000 compounds, 0.83% hits | AID 488899;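 active = mean inhibition across replicates of 60% or more, whatever share of single replicates reaches that level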
# TWEAK-Fn14 inh = inhibitors of TWEAK-Fn14 interaction signaling. TWEAK-stimulated Fn14 reporter cells, luciferase luminescence, 8 h. inhibition, % at 10 µM. 360,000 compounds, 2% hits; in the data active = inhibition above about 50%
# Shn3 3UTR inh = Schnurri-3 reporter inhibition in Clone20 osteoblasts; inhibition, % at 12.5 µM; 360,000 compounds, 0.52% hits; Clone20 osteoblast Shn3 3'UTR firefly luciferase, 24 h;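 active = mean inhibition of at least 75% with every replicate also reaching 75%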;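 also: 0% = median of neutral control wells and 100% = pilot-screen positive control compound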
# EBV LMP1 NFkB = inhibitors of Epstein-Barr LMP1-induced NF-kappaB reporter. 350,000 compounds, 0.69% hits. LMP1-induced NF-kappaB luciferase reporter cells, luminescence. AID 504558. inhibition, % at 12.5 µM; in the data active = inhibition above about 41%;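 also: 0% = neutral control wells and 100% = reference inhibitor control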
# Peg3 prom inh = reduces Peg3 promoter-driven luciferase expression in HeLa; inhibition, % at 20 µM; 360,000 compounds, 1.7% hits; HeLa PEG-Prom luciferase reporter, luminescence, overnight;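 active = inhibition of at least 50% at 20 µM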
# TROY NFkB inh = blocks TROY-dependent signaling in reporter cells; 360,000 compounds, 0.98% hits; AID 1347056; Q293 LMP1-TROYcd NF-kB luciferase reporter, 4 h; inhibition, % at 10 µM;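 active = compounds whose plate-normalised and pattern-corrected inhibition of the luciferase reporter signal at the single screening dose is 50% or more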
# * marks the source's active call; other numbers are inactive results; ? = inconclusive; nt = no result shown; ! = not active in a repeat. Compounds with a hit are over-represented: about 4.1% of the library has one in this group of screens.
SMILES,TRPM1 prom inh,TWEAK-Fn14 inh,Shn3 3UTR inh,EBV LMP1 NFkB,Peg3 prom inh,TROY NFkB inh
CCOC(=O)C1=C(O)c2ccccc2C(=O)/C1=C\c1ccc(C)cc1,50,34,59,-3,75*,33
CCCc1c(C(=O)N/N=C(\C)c2ccc(O)cc2)nnn1-c1nonc1N,-2,-13,4,1,-13,9
CCOc1ccc2c(c1)C(=NNC(=O)c1ccncc1)c1cc(OCC)ccc1-2,0,2,-8,11,55*,-37
Cc1ccc(NC(=O)CCNS(=O)(=O)c2ccc3c(c2)CCC(=O)N3)cc1F,nt,3,1,5,-5,0
C=C(CN(C)C)C(=O)c1ccc(OC2OC(COC(C)=O)C(OC(C)=O)C(OC(C)=O)C2OC(C)=O)cc1 (stereo not drawn),115*,15,98*,-6,100*,16
COc1ccc(S(=O)(=O)NCC(=O)N(Cc2ccco2)C(C(=O)NC(C)(C)C)C(C)C)cc1 (stereo not drawn),6,20,3,-12,0,-1
Cc1ccc(C(=O)Nc2ccccc2C(=O)O)cc1S(=O)(=O)Nc1ccc(Br)cc1,12,6,3,-1,3,51*
Cc1ccc(N(CC(O)Cn2c3ccccc3c3ccccc32)S(C)(=O)=O)cc1 (stereo not drawn),12,5,-20,-8,12,-5
Cn1nnnc1Sc1ncnc2scc(-c3cccc(F)c3)c12,78*,64*,68,24,102*,43
COc1ccc(-c2c[n+](CC(=O)OC3CC(C)CCC3C(C)C)c3n2CCC3)cc1 (stereo not drawn),86*,43,82,4,28,38
CCNc1nc(NCC)nc(N(C#N)C(C)C)n1,-3,76*,9,5,-3,-7
O=C(Nc1ccc2c(c1)CCC2)c1cc(S(=O)(=O)Nc2ccc(F)cc2)c(Cl)cc1Cl,0,52*,-16,-2,2,37
CCOc1ccc2nc(NC(=O)c3cnccn3)sc2c1,-53,19,-18,-3,-208,-69
COc1cccc(C=NNC(=O)c2ccncc2)c1O,6,6,78,-4,29,-12
O=C1Cc2c([nH]c3ccc(Br)cc23)-c2ccccc2N1,-13,79*,-97,-196,95*,4
Cc1ccccc1C1=NC(C(F)(F)F)(C(F)(F)F)c2c(n(C)c(=O)n(C)c2=O)N1,4,-3,-5,-7,14,-4
CCN(CC)C(=O)Cn1cc(SCC(=O)NCc2ccco2)c2ccccc21,-9,5,13,-3,13,11
Cc1c(C=Nc2ccc(S(=O)(=O)N(C)C)cc2)c(O)[nH]c(=O)c1C#N,-5,6,12,-8,10,7
CCc1nc2ccc(C(=O)N3CCCC(C(N)=O)C3)cn2c1N(C)Cc1ccc(OC)cc1 (stereo not drawn),nt,8,4,nt,3,-3
COCC1COS(=O)(=O)NC1(C)C (stereo not drawn),7,-8,-1,22,-7,-2
Nc1cc2c(cc1Br)-c1c(C(=O)O)cccc1C2O (stereo not drawn),-14,-13,86*,23,-4,9
C/C(=N\NC(=O)c1cc2ccccc2cc1O)c1ccccn1,74*,24,97*,?,10,-58
COc1cc(CCC(=O)N2CCN(c3ccccc3)CC2)cc(OC)c1OC,-2,1,-3,-2,19,-1
COc1ccc(Nc2nc(NCc3cccs3)nc3ccsc23)cc1OC,nt,54*,3,nt,2,32
CC(C)OP(=O)(OC(C)C)C(Nc1ccccc1)c1cccnc1 (stereo not drawn),-2,9,-23,-4,18,-17
SMILES,TRPM1 prom inh,TWEAK-Fn14 inh,Shn3 3UTR inh,EBV LMP1 NFkB,Peg3 prom inh,TROY NFkB inh
O=C(Nc1ccc(Cl)c(C(F)(F)F)c1)c1ccncc1,0,13,11,-15,-25,7
COCCCN1C(=O)C(CC(=O)NCCCN(C)C)CC(C(=O)N(C(C)C)C(C)C)=C1C (stereo not drawn),nt,7,-5,nt,5,0
Cc1ccc(CN(C(=O)COc2ccc(Br)cc2)C2CCS(=O)(=O)C2)o1 (stereo not drawn),1,-9,-13,-8,17,2
COc1ccc(OCC(=O)NNC(=S)NC(=O)c2ccc(Br)o2)cc1,9,12,81,-1,8,-10
Cc1nc2ccccn2c1C(=O)N=Nc1c(O)n(CCC(C)C)c2ccccc12,57,69*,86*,36,107*,18
O=C(c1ccccc1F)N1CCN(c2ccc([N+](=O)[O-])c(NCc3cccnc3)c2)CC1,nt,72*,16,nt,20,15
CNc1ncnc2c1ncn2[C@H]1CN(Cc2ccc(Cl)cc2)C[C@@H](CO)O1,nt,11,14,nt,-2,3
O=[N+]([O-])c1ccccc1COc1ccc(Cl)c2cccnc12,-4,65*,-23,-23,-147,-3
Cc1cc(C)c2c(NC(=S)NC(=O)c3ccccc3)nn(C)c2n1,12,-1,-11,-6,9,3
COc1cnc(-c2ccccn2)nc1NC(C)C,66*,-21,92*,-7,36,10
C[C@]12c3[nH]c4ccccc4c3CCN1C(=O)C(CC(=O)NCCc1ccccn1)C[C@@H]2C(=O)N1CCCCC1 (stereo partly drawn),-4,-2,-21,5,-4,-2
CCN1CCN(Cc2ccc(NC(=O)c3ccc(C)c(NC(=O)c4c[nH]c5cc(C(F)(F)F)ccc5c4=O)c3)cc2C(F)(F)F)CC1,103*,-49,99*!,63*!,103*,-3
CN(C)CCCNC(=O)CC1C[C@H](C(=O)N2CCCCC2)[C@@]2(CCc3ccccc3)c3[nH]c4ccccc4c3CCN2C1=O (stereo partly drawn),60,-10,-14,1,93*,22
O=C(O)c1ccc(-n2nc(C(F)(F)F)c3c2CCCC3)cc1,5,4,-4,-3,-8,1
CC(Oc1ccccc1Cl)C(=O)Nc1ccccc1C(=O)N1CCOCC1 (stereo not drawn),-5,1,-18,4,11,-7
O=C(NCCS(=O)(=O)N1CCN(c2ccc(F)cc2)CC1)c1ccco1,-7,2,-7,-4,11,-5
CCCC(C(=O)NC1CCCC1)N(CC1CCCO1)C(=O)CNS(=O)(=O)c1ccccc1 (stereo not drawn),9,21,9,-4,-4,23
CCOc1ccc(OCc2cccc(C(=O)N/N=C/c3cccnc3)c2)cc1,57,-17,7,75*,-71,-26
CCOc1cc(CNCCc2ccc(S(N)(=O)=O)cc2)ccc1OCc1ccc(Cl)cc1,92*,86*,91*,-65,108*,29
O=C(NCc1ccc(OC(F)(F)F)cc1)C1CC(c2c(Cl)cccc2Cl)=NO1 (stereo not drawn),nt,-4,13,41*,10,-4
CN(C)CCCNC(=S)NCC(c1ccc(Cl)cc1Cl)c1c[nH]c2ccccc12 (stereo not drawn),46,-46,5,-41,103*,0
Fc1cccc(F)c1/C=N/Nc1ccccn1,-20,-8,-40,-17,-228,-76
CC(=O)NC(c1cc(Cl)c2cccnc2c1O)C(C)C (stereo not drawn),29,-6,86*,23,37,-7
